# Source: the supplement of paper PMC12067093, “Discovery and optimisation of a covalent ligand for TRIM25 and its application to targeted protein ubiquitination” (Chemical Science, 2025)
# Targets with the largest changes are over-represented here; the source holds about 21,000 in all.
# Compound: Cc1cc(ccc1-c1ccccc1)C(=O)N1CCCN(CC1)C(=O)CCl [compound 10]
# Test: probe-labelled cysteine peptide fold change vs DMSO (competition) (log2 fold change); higher = less target engagement (more negative = stronger competition)
# Settings: 10 µM; THP-1; incubation time: 4 h
# 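Also: competitive profiling in live THP-1 cells: cysteine peptides tagged with an iodoacetamide desthiobiotin (IA-DTB) probe, intensity after compound treatment relative to DMSO-treated cells.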
# Chain of UniProt Q9BWH6 (Q9BWH6 whole entry): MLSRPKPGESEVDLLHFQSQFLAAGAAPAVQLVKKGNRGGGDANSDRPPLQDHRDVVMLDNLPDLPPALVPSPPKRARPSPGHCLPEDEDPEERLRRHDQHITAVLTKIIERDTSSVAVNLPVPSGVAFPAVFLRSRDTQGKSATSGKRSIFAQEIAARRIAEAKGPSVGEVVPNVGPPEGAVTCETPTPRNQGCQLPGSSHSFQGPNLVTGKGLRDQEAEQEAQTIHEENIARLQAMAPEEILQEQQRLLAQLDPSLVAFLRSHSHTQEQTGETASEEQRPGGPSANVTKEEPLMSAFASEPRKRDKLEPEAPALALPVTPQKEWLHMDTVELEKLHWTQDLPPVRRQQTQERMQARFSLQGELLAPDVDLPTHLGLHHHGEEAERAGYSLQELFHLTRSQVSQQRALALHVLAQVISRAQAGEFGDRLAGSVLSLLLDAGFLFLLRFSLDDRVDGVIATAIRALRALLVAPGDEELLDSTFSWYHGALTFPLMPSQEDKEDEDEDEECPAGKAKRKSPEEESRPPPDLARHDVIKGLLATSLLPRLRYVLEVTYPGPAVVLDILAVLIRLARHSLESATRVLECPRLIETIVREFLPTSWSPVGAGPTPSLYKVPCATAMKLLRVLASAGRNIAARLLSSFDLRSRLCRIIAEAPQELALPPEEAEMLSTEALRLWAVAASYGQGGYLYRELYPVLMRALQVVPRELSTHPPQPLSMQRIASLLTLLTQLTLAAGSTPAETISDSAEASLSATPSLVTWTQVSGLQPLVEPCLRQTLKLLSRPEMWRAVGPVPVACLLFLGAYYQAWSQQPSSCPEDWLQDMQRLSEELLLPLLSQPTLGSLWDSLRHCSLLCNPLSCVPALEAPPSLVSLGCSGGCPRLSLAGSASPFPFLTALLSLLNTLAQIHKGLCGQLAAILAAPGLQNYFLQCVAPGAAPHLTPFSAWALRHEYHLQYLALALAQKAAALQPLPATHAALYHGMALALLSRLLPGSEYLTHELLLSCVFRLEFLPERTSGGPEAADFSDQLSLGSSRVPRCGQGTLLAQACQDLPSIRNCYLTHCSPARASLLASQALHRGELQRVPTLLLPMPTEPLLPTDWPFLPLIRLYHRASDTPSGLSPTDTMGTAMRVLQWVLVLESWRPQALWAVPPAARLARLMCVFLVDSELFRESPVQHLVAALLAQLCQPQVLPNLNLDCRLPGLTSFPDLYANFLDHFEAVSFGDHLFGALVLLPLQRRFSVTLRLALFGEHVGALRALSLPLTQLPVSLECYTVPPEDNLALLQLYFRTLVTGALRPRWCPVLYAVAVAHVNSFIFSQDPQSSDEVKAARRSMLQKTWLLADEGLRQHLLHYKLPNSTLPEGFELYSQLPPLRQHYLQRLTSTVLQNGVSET
# Chain of UniProt Q8IW52 (Q8IW52 whole entry, looked up): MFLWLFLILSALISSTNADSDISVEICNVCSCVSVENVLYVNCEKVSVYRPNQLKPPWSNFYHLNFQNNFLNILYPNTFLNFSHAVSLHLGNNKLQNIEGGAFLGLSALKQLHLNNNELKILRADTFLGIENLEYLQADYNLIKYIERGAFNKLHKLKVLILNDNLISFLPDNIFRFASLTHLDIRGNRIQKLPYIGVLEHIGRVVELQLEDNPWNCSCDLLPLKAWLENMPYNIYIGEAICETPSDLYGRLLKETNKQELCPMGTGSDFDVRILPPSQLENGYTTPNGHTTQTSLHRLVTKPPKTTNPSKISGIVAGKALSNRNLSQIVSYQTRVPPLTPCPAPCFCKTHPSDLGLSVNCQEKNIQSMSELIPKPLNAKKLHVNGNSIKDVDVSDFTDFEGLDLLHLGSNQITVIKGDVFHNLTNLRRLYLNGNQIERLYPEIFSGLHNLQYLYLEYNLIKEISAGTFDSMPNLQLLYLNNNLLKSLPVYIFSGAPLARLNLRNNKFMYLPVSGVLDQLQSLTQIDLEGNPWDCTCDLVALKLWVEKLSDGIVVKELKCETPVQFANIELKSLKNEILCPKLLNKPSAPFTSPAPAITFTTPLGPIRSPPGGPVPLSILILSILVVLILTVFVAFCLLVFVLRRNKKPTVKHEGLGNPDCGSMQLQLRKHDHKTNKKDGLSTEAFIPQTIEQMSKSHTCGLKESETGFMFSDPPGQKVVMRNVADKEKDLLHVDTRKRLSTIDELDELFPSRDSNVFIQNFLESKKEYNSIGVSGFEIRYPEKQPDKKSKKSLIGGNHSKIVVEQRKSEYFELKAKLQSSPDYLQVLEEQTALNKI
# Chain of UniProt Q9UGP8 (Q9UGP8 whole entry, looked up): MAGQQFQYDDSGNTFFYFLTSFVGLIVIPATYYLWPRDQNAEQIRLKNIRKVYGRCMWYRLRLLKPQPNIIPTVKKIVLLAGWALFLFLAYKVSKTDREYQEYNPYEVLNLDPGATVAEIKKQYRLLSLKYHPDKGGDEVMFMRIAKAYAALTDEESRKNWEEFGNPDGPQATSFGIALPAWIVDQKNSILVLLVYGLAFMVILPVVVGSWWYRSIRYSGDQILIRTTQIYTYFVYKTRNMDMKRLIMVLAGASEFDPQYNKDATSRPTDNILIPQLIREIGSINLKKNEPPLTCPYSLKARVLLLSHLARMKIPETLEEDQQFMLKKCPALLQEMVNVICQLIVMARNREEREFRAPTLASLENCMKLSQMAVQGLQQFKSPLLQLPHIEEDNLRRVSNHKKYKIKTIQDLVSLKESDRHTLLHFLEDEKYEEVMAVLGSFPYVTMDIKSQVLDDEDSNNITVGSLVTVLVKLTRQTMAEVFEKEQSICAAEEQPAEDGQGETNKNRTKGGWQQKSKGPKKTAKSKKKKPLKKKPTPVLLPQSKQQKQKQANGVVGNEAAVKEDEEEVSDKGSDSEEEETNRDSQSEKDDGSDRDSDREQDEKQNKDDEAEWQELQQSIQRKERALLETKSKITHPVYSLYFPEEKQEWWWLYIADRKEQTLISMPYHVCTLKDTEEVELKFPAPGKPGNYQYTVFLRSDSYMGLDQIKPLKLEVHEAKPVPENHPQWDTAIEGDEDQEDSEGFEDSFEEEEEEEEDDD
# Chain of UniProt Q92854 (Q92854 whole entry, looked up): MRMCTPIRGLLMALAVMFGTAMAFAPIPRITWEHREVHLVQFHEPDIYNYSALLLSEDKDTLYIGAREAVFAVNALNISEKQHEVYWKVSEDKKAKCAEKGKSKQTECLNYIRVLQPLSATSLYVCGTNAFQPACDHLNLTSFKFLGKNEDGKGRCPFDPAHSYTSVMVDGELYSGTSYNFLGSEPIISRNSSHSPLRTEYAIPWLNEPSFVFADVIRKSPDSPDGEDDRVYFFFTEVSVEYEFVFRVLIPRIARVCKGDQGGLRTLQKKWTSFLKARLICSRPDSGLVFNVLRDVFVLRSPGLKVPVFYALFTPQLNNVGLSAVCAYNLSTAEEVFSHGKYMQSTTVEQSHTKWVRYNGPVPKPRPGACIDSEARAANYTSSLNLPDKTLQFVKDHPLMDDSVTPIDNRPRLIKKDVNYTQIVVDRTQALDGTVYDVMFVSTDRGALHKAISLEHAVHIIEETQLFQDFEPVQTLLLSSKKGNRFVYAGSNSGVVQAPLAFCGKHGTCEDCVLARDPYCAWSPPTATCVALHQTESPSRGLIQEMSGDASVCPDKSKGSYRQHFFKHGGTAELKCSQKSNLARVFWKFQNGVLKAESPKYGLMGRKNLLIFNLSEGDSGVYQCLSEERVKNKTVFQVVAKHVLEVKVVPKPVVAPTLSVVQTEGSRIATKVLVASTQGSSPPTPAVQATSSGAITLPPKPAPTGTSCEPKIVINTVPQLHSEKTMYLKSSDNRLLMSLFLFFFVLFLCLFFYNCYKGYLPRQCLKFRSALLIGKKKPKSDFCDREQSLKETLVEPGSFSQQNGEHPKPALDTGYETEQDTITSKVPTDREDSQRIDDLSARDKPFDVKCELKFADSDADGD
# Chain of UniProt Q86SQ7 (Q86SQ7 whole entry, looked up): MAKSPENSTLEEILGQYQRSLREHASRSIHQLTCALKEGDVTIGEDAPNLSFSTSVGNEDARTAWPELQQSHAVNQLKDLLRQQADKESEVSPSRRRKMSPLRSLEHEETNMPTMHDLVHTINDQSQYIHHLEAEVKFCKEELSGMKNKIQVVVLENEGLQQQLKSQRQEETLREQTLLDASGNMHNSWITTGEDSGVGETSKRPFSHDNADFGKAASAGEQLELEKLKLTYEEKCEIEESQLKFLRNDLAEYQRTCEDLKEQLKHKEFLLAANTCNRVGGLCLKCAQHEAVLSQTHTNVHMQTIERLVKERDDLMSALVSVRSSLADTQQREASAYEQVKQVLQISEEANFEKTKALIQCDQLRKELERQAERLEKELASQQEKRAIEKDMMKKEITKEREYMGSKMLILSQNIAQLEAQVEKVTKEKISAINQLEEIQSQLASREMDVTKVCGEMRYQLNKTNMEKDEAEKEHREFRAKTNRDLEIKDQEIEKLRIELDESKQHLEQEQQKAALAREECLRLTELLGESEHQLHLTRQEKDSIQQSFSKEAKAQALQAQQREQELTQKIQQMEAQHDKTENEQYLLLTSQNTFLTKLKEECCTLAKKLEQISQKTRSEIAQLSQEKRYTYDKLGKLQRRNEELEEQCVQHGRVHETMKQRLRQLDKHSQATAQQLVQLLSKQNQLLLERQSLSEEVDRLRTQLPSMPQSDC
# Chain of UniProt P08621 (P08621 whole entry): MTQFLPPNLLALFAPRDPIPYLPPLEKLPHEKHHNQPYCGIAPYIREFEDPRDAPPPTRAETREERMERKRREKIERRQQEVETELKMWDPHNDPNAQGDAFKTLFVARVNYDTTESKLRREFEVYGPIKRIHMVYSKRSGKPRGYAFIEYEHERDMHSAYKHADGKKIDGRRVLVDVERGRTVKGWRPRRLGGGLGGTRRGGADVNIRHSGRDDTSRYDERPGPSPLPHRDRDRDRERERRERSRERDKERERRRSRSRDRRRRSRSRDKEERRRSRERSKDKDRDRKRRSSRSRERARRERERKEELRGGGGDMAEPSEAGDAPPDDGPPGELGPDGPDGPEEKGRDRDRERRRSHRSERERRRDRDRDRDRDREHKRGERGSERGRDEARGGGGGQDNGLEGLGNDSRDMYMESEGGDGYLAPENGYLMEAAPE
row,Target,probe-labelled cysteine peptide fold change
1,SLC25A5_P05141_257_KGTDIMYTGTLDCWR (UniProt P05141),-0.111
2,SLK_Q9H2G2_1138_DLQLQCEANVR (UniProt Q9H2G2),0.0336
3,RNF14_Q9UBS8_350_LTYHGVSPCK (UniProt Q9UBS8),-0.0421
4,SCAF11_Q99590_506_KLENTGIEANVLCLESEISENILEK (UniProt Q99590),-0.478
5,RNH1_P13489_323+330_SCSFTAACCSHFSSVLAQNR (UniProt P13489),-0.0759
6,SEMA4D_Q92854_370_PRPGACIDSEAR (UniProt Q92854),-0.224
7,SLITRK4_Q8IW52_661_HEGLGNPDCGSMQLQLR (UniProt Q8IW52),-0.281
8,SLX4_Q8IY92_318_CLDEAEK (UniProt Q8IY92),-0.0818
9,RPAP1_Q9BWH6_185_GPSVGEVVPNVGPPEGAVTCETPTPR (UniProt Q9BWH6),0.902
10,RNF20_Q5VTR2_960_CNAAFGANDFHR (UniProt Q5VTR2),0.279
11,SFSWAP_Q12872_307_CNRLEELMK (UniProt Q12872),-0.382
12,SAFB2_Q14151_672_ERLQLECQR (UniProt Q14151),-0.167
13,RPS6_P62753_12_KLNISFPATGCQK (UniProt P62753),0.00268
14,SAMM50_Q9Y512_403_THFFLNAGNLCNLNYGEGPK (UniProt Q9Y512),0.022
15,SAE1_Q9UBE0_134_VDTEDIEKKPESFFTQFDAVCLTCCSR (UniProt Q9UBE0),-0.00481
16,SART3_Q15020_182_DYICPNIWLEYGQYSVGGIGQK (UniProt Q15020),0.208

row,Target,probe-labelled cysteine peptide fold change
1,SNRNP70_P08621_39_HHNQPYCGIAPYIR (UniProt P08621),-0.0761
2,RPL11_P62913_21+25_KLCLNICVGESGDR (UniProt P62913),-0.0801
3,SLPI_P03973_51+57_YKKPECQSDWQCPGK (UniProt P03973),-0.847
4,SETD2_Q9BYW2_836_ISSNSFMNVHLESKPVICDSR (UniProt Q9BYW2),0.115
5,SIN3B_O75182_1138_TLCETVHVHGLPVTR (UniProt O75182),-0.165
6,SEC63_Q9UGP8_295_NEPPLTCPYSLK (UniProt Q9UGP8),-0.343
7,RPP25_Q9BUL9_70_AIVFSGCGR (UniProt Q9BUL9),0.319
8,SEPT5_Q99719_278_LYPWGIVEVENQAHCDFVK (UniProt Q99719),0.194
9,SMNDC1_O75940_214_VGVGTCGIADKPMTQYQDTSK (UniProt O75940),0.155
10,SAP30BP_Q9UHR5_127_CSNHLQDK (UniProt Q9UHR5),-0.0884
11,RPLP0_P05388_27_CFIVGADNVGSK (UniProt P05388),0.0238
12,SF1_Q15637_282_CGGAGHIASDCK (UniProt Q15637),0.0635
13,RNH1_P13489_30_WAELLPLLQQCQVVR (UniProt P13489),0.0863
14,SDCCAG8_Q86SQ7_236_CEIEESQLK (UniProt Q86SQ7),0.069
15,RNH1_P13489_199_DSPCQLEALKLESCGVTSDNCR (UniProt P13489),-0.339
16,RPS6KA3_P51812_436_EDIGVGSYSVCK<|>RPS6KA2_Q15349_429_EDIGVGSYSVCK (UniProt Q15349+P51812),-0.569

# Same assay, conditions: 50 µM; THP-1; incubation time: 4 h
row,Target,probe-labelled cysteine peptide fold change
1,SLC25A5_P05141_257_KGTDIMYTGTLDCWR (UniProt P05141),-0.203
2,SLK_Q9H2G2_1138_DLQLQCEANVR (UniProt Q9H2G2),0.0461
3,RNF14_Q9UBS8_350_LTYHGVSPCK (UniProt Q9UBS8),-0.206
4,SCAF11_Q99590_506_KLENTGIEANVLCLESEISENILEK (UniProt Q99590),0.011
5,RNH1_P13489_323+330_SCSFTAACCSHFSSVLAQNR (UniProt P13489),-0.562
6,SEMA4D_Q92854_370_PRPGACIDSEAR (UniProt Q92854),-1.22
7,SLITRK4_Q8IW52_661_HEGLGNPDCGSMQLQLR (UniProt Q8IW52),-0.498
8,SLX4_Q8IY92_318_CLDEAEK (UniProt Q8IY92),0.0245
9,RPAP1_Q9BWH6_185_GPSVGEVVPNVGPPEGAVTCETPTPR (UniProt Q9BWH6),1.33
10,RNF20_Q5VTR2_960_CNAAFGANDFHR (UniProt Q5VTR2),0.358
11,SFSWAP_Q12872_307_CNRLEELMK (UniProt Q12872),-1.12
12,SAFB2_Q14151_672_ERLQLECQR (UniProt Q14151),-0.742
13,RPS6_P62753_12_KLNISFPATGCQK (UniProt P62753),1.18
14,SAMM50_Q9Y512_403_THFFLNAGNLCNLNYGEGPK (UniProt Q9Y512),0.169
15,SAE1_Q9UBE0_134_VDTEDIEKKPESFFTQFDAVCLTCCSR (UniProt Q9UBE0),-1.27
16,SART3_Q15020_182_DYICPNIWLEYGQYSVGGIGQK (UniProt Q15020),0.164

row,Target,probe-labelled cysteine peptide fold change
1,SNRNP70_P08621_39_HHNQPYCGIAPYIR (UniProt P08621),-0.168
2,RPL11_P62913_21+25_KLCLNICVGESGDR (UniProt P62913),-0.334
3,SLPI_P03973_51+57_YKKPECQSDWQCPGK (UniProt P03973),-1.07
4,SETD2_Q9BYW2_836_ISSNSFMNVHLESKPVICDSR (UniProt Q9BYW2),0.0162
5,SIN3B_O75182_1138_TLCETVHVHGLPVTR (UniProt O75182),0.0678
6,SEC63_Q9UGP8_295_NEPPLTCPYSLK (UniProt Q9UGP8),-1.34
7,RPP25_Q9BUL9_70_AIVFSGCGR (UniProt Q9BUL9),-0.143
8,SEPT5_Q99719_278_LYPWGIVEVENQAHCDFVK (UniProt Q99719),0.135
9,SMNDC1_O75940_214_VGVGTCGIADKPMTQYQDTSK (UniProt O75940),-0.732
10,SAP30BP_Q9UHR5_127_CSNHLQDK (UniProt Q9UHR5),-0.31
11,RPLP0_P05388_27_CFIVGADNVGSK (UniProt P05388),0.0907
12,SF1_Q15637_282_CGGAGHIASDCK (UniProt Q15637),-0.0325
13,RNH1_P13489_30_WAELLPLLQQCQVVR (UniProt P13489),0.0624
14,SDCCAG8_Q86SQ7_236_CEIEESQLK (UniProt Q86SQ7),-0.322
15,RNH1_P13489_199_DSPCQLEALKLESCGVTSDNCR (UniProt P13489),-1.17
16,RPS6KA3_P51812_436_EDIGVGSYSVCK<|>RPS6KA2_Q15349_429_EDIGVGSYSVCK (UniProt Q15349+P51812),-1.64
